# Records with an inconclusive call do not appear. Values without a mark were called inactive. The source made the active and inactive calls. The call rests on the fitted dose curve; in most records, active means well fitted inhibition curve with a large enough effect; inconclusive means small, poorly fitted or top-dose-only effect; inactive means flat fitted curve, though single readings scatter.
# System: NIH3T3
# Experiment: Cytotoxic Profiling of Annotated Libraries Using Quantitative High-Throughput Screening (AID 1296008); further: potency means the concentration at half of the fitted maximal effect; on max response: on the % scale 0 is the no-effect control and ±100 the full control effect
# Conditions: Five cell lines viability, CellTiter-Glo ATP luminescence, 48-72 h; max response: stronger effect = lower value
# Method in brief: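 Cells exposed to compounds for 48 or 72 hr at 37 degrees Celsius. Viability read as ATP-coupled luminescence with CellTiter-Glo after 10 min at room temperature.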
# Further: nearly all actives have a fitted effect of over 60% in size.
Structure (SMILES),max response [%],outcome,Potency
CN(Cc1cccc(-c2ccncc2)c1)C(=O)Oc1ccc(-c2ccc(C(N)=O)cc2)cc1,2.66,,
CN(C(=O)C(c1ccccc1)c1ccccc1)[C@H](CN1CC[C@H](O)C1)c1ccccc1,3.64,,
C/C=C(\C)C(=O)OC1CC2C(CC=C3CC(OC4CC(OC)C(OC5CC(OC)C(OC6CC(OC)C(OC7CC(OC)C(O)C(C)O7)C(C)O6)C(C)O5)C(C)O4)CCC32C)C2(O)CCC(C(C)=O)C12C (configuration not stated),,inactive,
CN=C(NS(=O)(=O)c1ccc(Cl)cc1)N1C[C@H](c2ccccc2)C(c2ccc(Cl)cc2)=N1,4.13,,
COC1CC(O[C@H]2CC[C@@]3(C)C(CCC4C3CC[C@]3(C)C(C5=CC(=O)OC5)CCC43O)C2)OC(C)C1OC1OC(COC2OC(CO)C(O)C(O)C2O)C(O)C(O)C1O (some centres not stated),2.72,,
C[C@@H]1O[C@@H](OC2CCC3(C=O)C(CCC4C3CCC3(C)C(C5=CC(=O)OC5)C(O)CC43O)C2)[C@H](O)[C@H](O)[C@H]1O[C@@H]1O[C@H](CO)[C@@H](O)[C@H](O)[C@H]1O (some centres not stated),4.35,,
Cc1c(N[C@@H](c2nnc(-c3ccc(C#N)cc3)o2)[C@H](C)O)ccc(C#N)c1Cl,4.88,,
CC12CCC3C(C1)c1c(cc(O)c(C(=O)c4ccccc4)c1OC3(C)C)O2 (configuration not stated),3.12,,
CN1C(=O)[C@@H](Cc2c[nH]c3ccccc23)N=C(c2ccccc2F)c2ccccc21,-3.73,,
C=C(C)[C@@]12O[C@@H]1[C@@]1(C)C(=CC2=O)CC[C@@H](OC(C)=O)[C@@H]1C,,,3.66 µM (active)
CC[C@H](O)[C@@H](C)[C@H]1O[C@@H]1C[C@H](C)/C=C/C=C(\C)[C@H]1OC(=O)C[C@H](O)CC[C@@](C)(O)[C@@H](OC(C)=O)/C=C/[C@@H]1C,,,0.0116 µM (active)
C=C1C2(C)CC3C(C)(O)C4=CC(=O)OC(C)(C)C4=CCC3(C)C13C(=O)OC(C)C3(O)C2=O (configuration not stated),-1.67,,
CN(C)[C@@H]1C(=O)C(C(N)=O)=C(O)[C@@]2(O)C(=O)C3=C(O)c4c(O)ccc(Cl)c4[C@@](C)(O)C3C[C@@H]12 (some centres not stated),,inactive,
CC(=O)O[C@H]1C[C@]2(O)[C@@H]3CC[C@@H]4C[C@@H](O)CC[C@]4(C)[C@H]3CC[C@]2(C)[C@H]1c1ccc(=O)oc1,-9.3,,
CN1CCC2=C(C1)c1ccccc1Cc1ccccc12,0.135,,
C=C(C)C(=O)O[C@H]1[C@@H]2[C@H](C)C(=O)O[C@@H]2C[C@@H](C)[C@@H]2C=CC(=O)[C@]21C,,,8.05 µM (active)
CCOc1ccc(Oc2ccc(OCc3cc(F)ccc3F)cc2)c(N)c1,-0.81,,
CCN1C[C@]2(COC)CC[C@H](O)[C@@]34C5C[C@@H]6[C@@H](OC)C[C@@](OC(C)=O)(C5[C@@H]6OC(C)=O)[C@H]([C@H](OC)C23)[C@@H]14 (some centres not stated),2.14,,
CC(C)[C@H](NC(=O)c1nn(Cc2ccc(F)cc2)c2ccccc12)C(N)=O,-27.5,,
CCCN(CCC)[C@@H]1CCc2ccc3[nH]c(C#N)cc3c2C1,,inactive,
Cc1ccc2c(c1)[C@H]1CN(C)CC[C@H]1N2C(=O)CSc1nnnn1-c1ccc(Cl)cc1,,inactive,
C[C@]12CC[C@H](O)C[C@@H]1CC[C@@H]1[C@@H]2CC[C@]2(C)C(=O)CC[C@@H]12,-0.109,,
CC(=O)OC[C@]12[C@H](OC(C)=O)C(=O)[C@@H]3[C@@H](O)[C@@]14O[C@@]3(C)COC(=O)c1cccnc1[C@@H](C)[C@H](C)C(=O)O[C@@H]([C@H](OC(C)=O)[C@@H]2OC(C)=O)[C@]4(C)O,0.381,,
CN1C(=O)N(c2ccc(C#N)c(C(F)(F)F)c2)C(=O)[C@@]1(CO)c1ccccc1,4.41,,
CCCCCn1cc(C(=O)Oc2cccc3cccnc23)c2ccccc21,-5.3,,
C[C@]12CC[C@H](O)C[C@@H]1CC[C@@H]1[C@@H]2CC[C@]2(C)[C@@H](C3=CC(=O)OC3)CC[C@]12O,3.54,,
C[C@]12CC[C@H](O)C[C@@]1(O)CC[C@@H]1[C@@H]2CC[C@]2(C)[C@@H](c3ccc(=O)oc3)CC[C@]12O,-7.45,,
COC(=O)C12C(=O)C(C)(O)C(=O)C1(C)C(C)=CC1C34CCC(OC3=O)C(C)(C)C4CCC12C (configuration not stated),-10.7,,
CC1=CC2OC3CC(O)[C@](C)([C@@]2(C)C(O)C1=O)[C@]31CO1 (some centres not stated),,,4.11 µM (active)
CN1Cc2c(ccc3c2OCO3)[C@@H]2[C@H]1c1cc3c(cc1C[C@@H]2O)OCO3,,,2.55 µM (active)

# System: CRL-7250
# Experiment: qHTS assay to identify novel small-molecules to repurpose for Merkel cell carcinoma treatment (AID 1296009)
# Conditions: MCC and control cell lines, CellTiter-Glo viability, 72 h; series mostly up to 92 µM
# Method in brief: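 Cells were incubated with compound for 72 hr at 37 degree celsius before CellTiter-Glo addition. Luminescence was normalized with no-cell wells as full cytotoxicity and DMSO as baseline.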
row,Structure (SMILES),Potency
1,CN(Cc1cccc(-c2ccncc2)c1)C(=O)Oc1ccc(-c2ccc(C(N)=O)cc2)cc1,inactive
2,CN(C(=O)C(c1ccccc1)c1ccccc1)[C@H](CN1CC[C@H](O)C1)c1ccccc1,inactive
3,CN=C(NS(=O)(=O)c1ccc(Cl)cc1)N1C[C@H](c2ccccc2)C(c2ccc(Cl)cc2)=N1,inactive
4,Cc1c(N[C@@H](c2nnc(-c3ccc(C#N)cc3)o2)[C@H](C)O)ccc(C#N)c1Cl,inactive
5,CC12CCC3C(C1)c1c(cc(O)c(C(=O)c4ccccc4)c1OC3(C)C)O2 (configuration not stated),inactive
6,CN1C(=O)[C@@H](Cc2c[nH]c3ccccc23)N=C(c2ccccc2F)c2ccccc21,inactive
7,CN1CCC2=C(C1)c1ccccc1Cc1ccccc12,inactive
8,CCOc1ccc(Oc2ccc(OCc3cc(F)ccc3F)cc2)c(N)c1,inactive
9,CCCN(CCC)[C@@H]1CCc2ccc3[nH]c(C#N)cc3c2C1,inactive
10,CC(=O)OC[C@]12[C@H](OC(C)=O)C(=O)[C@@H]3[C@@H](O)[C@@]14O[C@@]3(C)COC(=O)c1cccnc1[C@@H](C)[C@H](C)C(=O)O[C@@H]([C@H](OC(C)=O)[C@@H]2OC(C)=O)[C@]4(C)O,inactive
11,CN1C(=O)N(c2ccc(C#N)c(C(F)(F)F)c2)C(=O)[C@@]1(CO)c1ccccc1,inactive
12,CCCCCn1cc(C(=O)Oc2cccc3cccnc23)c2ccccc21,inactive
